Source: PubChem BioAssay (NCATS)
Inconclusive results are not listed. Active and inactive are the calls of the source. Calls follow the shape of the dose curve; as a rule, active = well fitted inhibition curve with a large enough effect; inconclusive = small, poorly fitted or top-dose-only effect; inactive = no such curve, though single readings can be large or run the other way.

Test: Primary qHTS for inhibitors of La Crosse Virus (LACV) - induced cell death in SH-SY5Y cells (AID 1508616);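 also: top concentration of the series differs between compounds; 0% = infected DMSO wells and 100% = uninfected DMSO wells; higher means more rescue of cells from virus-induced death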
Details: SH-SY5Y LACV cytopathicity rescue, ATP luminescence, 6 d; series mostly up to 4.29 µM; activity change: at the top concentration
Source text: Assay Provider: Karin Peterson Ph.D.
National Institute of Allergy and Infection Diseases, National Institute of Health
La Crosse Virus (LACV) is a California serogroup mosquito-borne arbovirus, family Peribunyaviridae, which is an endemic pathogen in North America and can induce a rare, life-threatening neurological disease in children. LACV was first isolated in the early 1960s, from a summer "rural encephalitis" case in La Crosse, Wisconsin, USA. Since then, LACV encephalitis cases have been found in more than twenty states, with most cases in the Mississippi and Ohio River basins. The life cycle of LACV is maintained between the vector, the eastern tree-hole mosquito Aedes triseriatus, and vertebrate hosts including eastern gray squirrels (Sciurus carolinensis) and chipmunks (Tamiasstriatus grinseus). […] Most LACV infections in humans are asymptomatic or induce mild clinical symptoms of fever, headache, lethargy and vomiting. However, in some cases LACV can cause severe neuroinvasive disease, including encephalitis, meningitis, and meningoencephalitis, requiring hospitalization. To date, there is neither a licensed vaccine nor a Food and Drug Administration (FDA) approved antiviral therapy available to prevent or treat LACV encephalitis. The primary treatment for viral encephalitis is palliative care due to the lack of therapeutics. In the current study, we conducted a screen of 4,096 FDA approved and bioactive small molecules against LACV, by screening for rescue of LACV-induced cell death in SH-SY5Y cells.
LACV-induced cytopathicity assay
SEQUENCE No. (1,2, 3, etc.); […] (e.g., Cells, Incubation, Reagent, etc.); VALUE and DESCRIPTION.
1. Reagent; 2 uL; Cell solution.
3. Compounds; 23nL; Compound library
4. Reagent; 12 uL; LACV virus
6. Reagent; 24 uL; ATPLite (PerkinElmer)
7. Time; 5 min; Room temperature
8. Detection; Luminescence; View
NOTES (numbers refer to sequence above)
1. Seed 6000 SH-SY5Y cells (ATCC CRL-2266) in 2 microL/well media (DMEM/F12 10% FBS, 1x L-Glutamine, 1x Pyruvate, 1x NEAA, 1x Pen/Strep) in 384-well assay plates (tissue culture treated, white, solid bottom).
2. Incubate at 37 degrees C with 5% CO2 for 24 hr.
3. Dispense 23 nL/well compounds in DMSO via pin transfer.
4. Dispense 12 microL/well of LACV (LACV/human/1978) in media at 0.01 MOI.
5. Incubate at for 6 days at 37C 5% CO2
6. Dispense 24 microL/well of ATPLite 1step Luminescence assay system (PerkinElmer).
7. Incubate for 5 min at room temperature.
8. Read luminescence signal (Viewlux plate reader, PerkinElmer). Data was normalized with DMSO control wells containing LACV as 0%, and DMSO control wells without virus as 100%.

| SMILES | activity change |
| --- | --- |
| CCN(CC)CC(=O)Nc1c(C)cccc1C(=O)OC | 9.34% (inactive) |
| O=C1CC[C@H](C(=O)N2CCCCC2)N1 | 14.9% (inactive) |
| CC(C(O)c1ccccc1)N(C)CCOC(c1ccccc1)c1ccccc1 (stereo not given) | -7.53% (inactive) |
| CC(CC1c2ccccc2CCc2ccccc21)CN(C)C (stereo not given) | 0.448% (inactive) |
| Nc1ncnc2c1ncn2Cc1c(F)cccc1Cl | 1.84% (inactive) |
| Nc1ccc2c(c1)CN1C(=O)c3ccccc3C1=N2 | -22.4% [at 1.78 µM] (inactive) |
| O=C1CC2(CCCC2)CC(=O)N1CCNCC1COc2ccccc2O1 (stereo not given) | 14.2% (inactive) |
| C[C@@H](O[C@H]1OCCN(Cc2n[nH]c(=O)[nH]2)[C@H]1c1ccc(F)cc1)c1cc(C(F)(F)F)cc(C(F)(F)F)c1 | 97.9% (inactive) |
| COc1cc(/C=C/C(N)=O)cc(OC)c1OC | 10.5% (inactive) |
| NS(=O)(=O)c1cc(C(=O)NN2C[C@H]3[C@H]4CCC(C4)[C@H]3C2)ccc1Cl | 27.3% (inactive) |
| COC(=O)CCCCC(CCSS/C(CCO)=C(\C)N(C=O)Cc1cnc(C)nc1N)SC(C)=O (stereo not given) | -5.63% (inactive) |
| C/C=C(/C(=C/C)c1ccc(OC(C)=O)cc1)c1ccc(OC(C)=O)cc1 | 6.1% (inactive) |
| CCN1C(=O)c2ccccc2C1Nc1ccc(OCCN2CCCCC2)cc1 (stereo not given) | 5.35% (inactive) |
| CC(=O)OCC[N+](C)(C)C | 27.8% (inactive) |
| O=C(CCCl)NCc1ccccc1 | -9.97% (inactive) |
| C=CCNc1nc(NCC=C)nc(N2CCN(C(c3ccc(F)cc3)c3ccc(F)cc3)CC2)n1 | -4.55% (inactive) |
| CC(C)(Oc1ccc(Cl)cc1)C(=O)OCCCOC(=O)C(C)(C)Oc1ccc(Cl)cc1 | 39.9% (inactive) |
| CCS(=O)(=O)c1ccc(OC)c(C(=O)OC)c1 | 22.2% (inactive) |
| CN(C)CCOC(c1ccccc1)c1ccc(Br)cc1 (stereo not given) | -14.8% (inactive) |
| O=C(Nc1ccc(S(=O)(=O)N2CCOCC2)cc1)c1cc(Cl)ccc1NS(=O)(=O)c1ccc(Cl)s1 | -21.6% (inactive) |

| SMILES | activity change |
| --- | --- |
| OC[C@]1(O)OC[C@@H](O)[C@H](O)[C@@H]1O | -6.25% (inactive) |
| Brc1ccccc1-c1ccccc1 | -8.19% [at 8.54 µM] (inactive) |
| CCCCN(CCN(CCCC)C(=O)N1CCOCC1)C(=O)N1CCOCC1 | -12.5% (inactive) |
| CC(=O)N1CCN(c2ccc(O)cc2)CC1 | -1.2% (inactive) |
| CCOC(=O)NNc1ccc(N(CC)CC(C)O)nn1 (stereo not given) | -5.59% (inactive) |
| CCN1CCN(C(=O)N[C@@H](C(=O)N[C@@H]2C(=O)N3[C@@H]2SC(C)(C)[C@H]3C(=O)O)c2ccccc2)C(=O)C1=O | -4.62% (inactive) |
| O=C1NC2CCCCN2C12CCN(CCCN1c3ccccc3CCc3ccc(Cl)cc31)CC2 (stereo not given) | -15.3% (inactive) |
| CCOc1ccc(NS(=O)(=O)c2ccc(N)cc2)nn1 | -0.802% (inactive) |
| OC1(c2ccccc2)CCNCC1 | 6.85% (inactive) |
| COc1ccc2c(c1)CCCC2=O | -2.73% (inactive) |
| CCCC(=O)Nc1ccc(O)c(C(C)=O)c1 | 2.87% (inactive) |
| CN(C)[C@@H]1C(=O)C(C(N)=O)=C(O)[C@@]2(O)C(=O)C3=C(O)c4c(O)cccc4C[C@H]3C[C@@H]12 | -16.3% (inactive) |
| C=C(C)C(=O)OCC(O)CO (stereo not given) | 13.3% (inactive) |
| CCCC(=O)O[C@]1(C(=O)CCl)[C@@H](C)C[C@H]2[C@@H]3CCC4=CC(=O)C=C[C@]4(C)[C@@]3(F)C(=O)C[C@@]21C | 56.9% (inactive) |
| CCCC(=O)OCOC(=O)C1=C(C)NC(C)=C(C(=O)OC)C1c1cccc(Cl)c1Cl (stereo not given) | 0.729% (inactive) |
| CCCCC(O)/C=C(C)/C=C/C=C/C(=O)N1CCCC1=O (stereo not given) | 13.6% (inactive) |
| O=C(CCCl)NCCc1ccccc1 | 33.4% (inactive) |
| O=C(c1ccccc1)c1ccccc1 | 1.33% (inactive) |
| CC(=O)OCC(=O)[C@@]1(O)CCC2C3CCC4=CC(=O)CC[C@]4(C)C3[C@@H](O)C[C@@]21C (stereo not given in full) | 30.2% (inactive) |
| CC(C)(C)C(=O)OCOC(=O)C1N2C(=O)CC2S(=O)(=O)C1(C)C (stereo not given) | -0.0764% (inactive) |
